# Experimental data taken from the supplement of paper PMC3334620.
# The full ranking holds about 33,000 sequences; the median of “E-score (-0.5 to 0.5)” is about -0.041, and the highest 2% start at about 0.37. The list comes from a sample in which the highest values are over-represented; it also holds similar and randomly drawn sequences.
# Target: T1, Ecm22 (UniProt Q05958)
# T1 sequence: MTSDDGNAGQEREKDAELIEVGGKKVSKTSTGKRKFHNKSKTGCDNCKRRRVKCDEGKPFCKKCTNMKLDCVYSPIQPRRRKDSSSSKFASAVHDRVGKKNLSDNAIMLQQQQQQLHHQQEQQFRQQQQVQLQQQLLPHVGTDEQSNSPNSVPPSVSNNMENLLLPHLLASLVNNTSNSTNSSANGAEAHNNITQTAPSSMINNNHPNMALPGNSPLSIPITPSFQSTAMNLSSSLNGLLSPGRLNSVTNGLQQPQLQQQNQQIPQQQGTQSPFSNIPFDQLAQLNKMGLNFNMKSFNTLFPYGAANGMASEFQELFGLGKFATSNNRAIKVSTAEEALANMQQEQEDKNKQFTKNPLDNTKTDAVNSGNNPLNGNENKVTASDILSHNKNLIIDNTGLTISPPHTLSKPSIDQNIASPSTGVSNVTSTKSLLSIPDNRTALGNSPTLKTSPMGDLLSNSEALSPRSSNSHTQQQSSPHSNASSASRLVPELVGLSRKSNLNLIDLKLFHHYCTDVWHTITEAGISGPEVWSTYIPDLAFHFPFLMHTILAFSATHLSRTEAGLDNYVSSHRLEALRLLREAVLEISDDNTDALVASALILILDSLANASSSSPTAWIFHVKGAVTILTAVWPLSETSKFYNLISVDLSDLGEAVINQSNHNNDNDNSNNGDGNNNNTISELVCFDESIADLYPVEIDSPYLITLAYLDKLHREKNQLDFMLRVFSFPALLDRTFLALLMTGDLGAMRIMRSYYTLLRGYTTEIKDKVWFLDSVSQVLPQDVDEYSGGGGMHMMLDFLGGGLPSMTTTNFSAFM
# Experiment: PBM E-score (8-mer binding enrichment) (E-score (-0.5 to 0.5)); higher = stronger / more preferred TF binding
# Details: protein concentration: 200 nM; construct: GST-full length
# Procedure: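 Universal 'all 10-mer' protein binding microarrays (Agilent AMADID 015681) probed with GST-tagged S. cerevisiae TFs (full-length or DBD) made by in vitro transcription/translation (PURExpress), about 100-200 nM. Bound TF was detected with fluorescent anti-GST. Each ungapped 8-mer (which stands for itself and its reverse complement) is scored by the PBM enrichment score (E-score), a modified Wilcoxon-Mann-Whitney statistic from -0.5 to +0.5, computed with the Universal PBM Analysis Suite. Scale: above 0.35 generally sequence-specific binding.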
row,Sequence,PBM E-score
1,CTACTCTA,-0.204
2,GACGAAGC,0.0937
3,CCCGAAGA,0.0524
4,AACTGCAG,-0.0539
5,ATCTACGA,0.304
6,ATAAATTA,0.326
7,ACGACAAA,0.384
8,AATACGAT,0.384
9,CGTGGACC,-0.108
10,CGATAAAC,0.259
11,GCGGCACC,-0.0132
12,ATCGTAGC,0.385
13,CATCGTCA,-0.0402
14,CTTCTTCA,-0.341
15,AGGACGGG,-0.147
16,AGCCGTAG,0.0779
17,CGTTCAAC,0.377
18,GCAAATGA,0.0372
19,AAGGTACG,0.434

row,Sequence,PBM E-score
1,CGCGCAAA,0.188
2,CAGATGGA,0.0554
3,ACAGAGCG,0.00751
4,AATCGTAT,0.427
5,AGCGTTCC,0.2
6,CCGAAACG,0.288
7,CAGGACGA,-0.283
8,GGCGTAAC,-0.0339
9,GTCGTTCA,0.448
10,AGAACAAA,0.0892
11,ACGTATAG,0.403
12,CGCTACGC,0.138
13,AACCGAGC,0.355
14,TGCGACCA,0.215
15,CGATGGAA,0.0222
16,CACGTATA,0.386
17,GGAACGCC,0.051
18,AATACGGC,0.268
19,AACATACG,0.373

row,Sequence,PBM E-score
1,TAATCGAA,0.134
2,CCACCCGC,-0.0883
3,GGTTTAGA,-0.179
4,AAGAACCC,-0.0304
5,CGTTCGTA,0.461
6,CCACGAGC,-0.0179
7,GCTCTAAA,-0.144
8,CAAGATCG,0.122
9,CACGACAA,0.09
10,AGTACGTG,0.142
11,GTAAACAA,0.279
12,CAGCGAGA,0.0257
13,GCGAACTA,0.114
14,GGAGTTGA,0.0109
15,ACCCCGAC,-0.0233
16,GGTTACGA,0.381
17,AGGTCGTC,0.106
18,ACCCGTCT,-0.0476
